From ChEMBL document CHEMBL1961873, “Compounds: GSK PKIS; Assays: Nanosyn kinase panel” (2012)

Assays:
[1] = target: Ribosomal protein S6 kinase alpha-6 (Homo sapiens) (UniProt Q9UK32); conditions: at 1 µM;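 note: each value is a mean inhibition of RSK4 from a GSK PKIS panel screen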
[2] = target: T1, Serine/threonine-protein kinase Sgk1 (Homo sapiens) (UniProt O00141); conditions: at 0.1 µM
T1 sequence (whole entry): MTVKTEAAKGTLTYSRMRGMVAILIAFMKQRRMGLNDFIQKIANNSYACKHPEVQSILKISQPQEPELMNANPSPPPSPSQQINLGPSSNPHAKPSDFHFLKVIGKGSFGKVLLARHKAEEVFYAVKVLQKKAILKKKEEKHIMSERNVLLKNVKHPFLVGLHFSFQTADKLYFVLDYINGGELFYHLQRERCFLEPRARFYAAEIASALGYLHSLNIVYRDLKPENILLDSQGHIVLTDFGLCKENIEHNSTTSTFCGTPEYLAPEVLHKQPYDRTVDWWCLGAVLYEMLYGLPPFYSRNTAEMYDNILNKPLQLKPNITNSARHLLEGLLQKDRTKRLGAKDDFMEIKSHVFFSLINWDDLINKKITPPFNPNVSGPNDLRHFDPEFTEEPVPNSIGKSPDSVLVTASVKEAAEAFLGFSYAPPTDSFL

[3] = target: T1, Serine/threonine-protein kinase Sgk1 (Homo sapiens); conditions: at 1 µM
[4] = target: T2, Serine/threonine-protein kinase Sgk2 (Homo sapiens) (UniProt Q9HBY8); conditions: at 0.1 µM
T2 sequence (whole entry): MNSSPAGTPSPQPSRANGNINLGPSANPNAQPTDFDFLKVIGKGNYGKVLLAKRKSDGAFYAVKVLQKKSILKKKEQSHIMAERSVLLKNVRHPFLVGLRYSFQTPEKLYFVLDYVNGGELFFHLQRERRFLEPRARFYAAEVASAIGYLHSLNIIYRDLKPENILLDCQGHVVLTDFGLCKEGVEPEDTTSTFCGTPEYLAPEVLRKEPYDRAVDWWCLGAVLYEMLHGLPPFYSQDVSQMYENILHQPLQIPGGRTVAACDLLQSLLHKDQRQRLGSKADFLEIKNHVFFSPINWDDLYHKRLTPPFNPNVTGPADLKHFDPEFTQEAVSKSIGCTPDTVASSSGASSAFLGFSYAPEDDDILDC

[5] = target: T2, Serine/threonine-protein kinase Sgk2 (Homo sapiens); conditions: at 1 µM
[6] = target: T3, Serine/threonine-protein kinase Sgk3 (Homo sapiens) (UniProt Q96BR1); conditions: at 0.1 µM
T3 sequence (whole entry): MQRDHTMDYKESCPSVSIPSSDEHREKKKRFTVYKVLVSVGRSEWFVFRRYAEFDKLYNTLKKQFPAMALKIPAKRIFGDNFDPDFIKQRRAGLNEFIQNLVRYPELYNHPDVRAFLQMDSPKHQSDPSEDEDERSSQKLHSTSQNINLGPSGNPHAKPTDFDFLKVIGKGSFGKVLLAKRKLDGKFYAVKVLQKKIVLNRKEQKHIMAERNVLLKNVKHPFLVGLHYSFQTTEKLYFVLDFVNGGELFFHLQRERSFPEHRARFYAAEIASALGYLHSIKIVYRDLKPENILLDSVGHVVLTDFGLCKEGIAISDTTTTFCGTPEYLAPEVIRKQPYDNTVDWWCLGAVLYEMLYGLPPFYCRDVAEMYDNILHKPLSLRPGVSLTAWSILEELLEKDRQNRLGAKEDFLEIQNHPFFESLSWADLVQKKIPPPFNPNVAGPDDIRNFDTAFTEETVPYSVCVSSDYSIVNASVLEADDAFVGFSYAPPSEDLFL

[7] = target: T3, Serine/threonine-protein kinase Sgk3 (Homo sapiens); conditions: at 1 µM
[8] = target: 5'-AMP-activated protein kinase catalytic subunit alpha-1 (Homo sapiens) (UniProt Q13131); conditions: at 0.1 µM
[9] = target: 5'-AMP-activated protein kinase catalytic subunit alpha-1 (Homo sapiens) (UniProt Q13131); conditions: at 1 µM
[10] = target: 5'-AMP-activated protein kinase catalytic subunit alpha-2 (Homo sapiens) (UniProt P54646); conditions: at 0.1 µM
[11] = target: 5'-AMP-activated protein kinase catalytic subunit alpha-2 (Homo sapiens) (UniProt P54646); conditions: at 1 µM
[12] = target: T4, NUAK family SNF1-like kinase 1 (Homo sapiens) (UniProt O60285); conditions: at 0.1 µM
T4 sequence (whole entry): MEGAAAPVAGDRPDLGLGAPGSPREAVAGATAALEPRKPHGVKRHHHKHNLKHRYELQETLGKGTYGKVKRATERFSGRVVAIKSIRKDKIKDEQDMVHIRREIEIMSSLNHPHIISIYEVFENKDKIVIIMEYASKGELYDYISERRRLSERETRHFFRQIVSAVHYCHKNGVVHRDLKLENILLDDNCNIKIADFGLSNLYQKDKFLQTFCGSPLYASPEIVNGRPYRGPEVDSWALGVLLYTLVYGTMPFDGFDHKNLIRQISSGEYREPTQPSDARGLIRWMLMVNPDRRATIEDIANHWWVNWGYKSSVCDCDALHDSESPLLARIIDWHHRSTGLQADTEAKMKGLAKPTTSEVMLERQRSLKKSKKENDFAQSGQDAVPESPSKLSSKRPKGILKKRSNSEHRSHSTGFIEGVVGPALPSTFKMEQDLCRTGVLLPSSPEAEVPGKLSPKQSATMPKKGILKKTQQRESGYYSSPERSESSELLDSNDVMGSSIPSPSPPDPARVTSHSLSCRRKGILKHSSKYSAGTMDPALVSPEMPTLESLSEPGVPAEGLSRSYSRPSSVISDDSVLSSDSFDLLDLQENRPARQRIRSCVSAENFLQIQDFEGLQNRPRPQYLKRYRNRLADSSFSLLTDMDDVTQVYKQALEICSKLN

[13] = target: T4, NUAK family SNF1-like kinase 1 (Homo sapiens); conditions: at 1 µM
[14] = target: T5, Serine/threonine-protein kinase BRSK1 (Homo sapiens) (UniProt Q8TDC3); conditions: at 0.1 µM
T5 sequence (whole entry): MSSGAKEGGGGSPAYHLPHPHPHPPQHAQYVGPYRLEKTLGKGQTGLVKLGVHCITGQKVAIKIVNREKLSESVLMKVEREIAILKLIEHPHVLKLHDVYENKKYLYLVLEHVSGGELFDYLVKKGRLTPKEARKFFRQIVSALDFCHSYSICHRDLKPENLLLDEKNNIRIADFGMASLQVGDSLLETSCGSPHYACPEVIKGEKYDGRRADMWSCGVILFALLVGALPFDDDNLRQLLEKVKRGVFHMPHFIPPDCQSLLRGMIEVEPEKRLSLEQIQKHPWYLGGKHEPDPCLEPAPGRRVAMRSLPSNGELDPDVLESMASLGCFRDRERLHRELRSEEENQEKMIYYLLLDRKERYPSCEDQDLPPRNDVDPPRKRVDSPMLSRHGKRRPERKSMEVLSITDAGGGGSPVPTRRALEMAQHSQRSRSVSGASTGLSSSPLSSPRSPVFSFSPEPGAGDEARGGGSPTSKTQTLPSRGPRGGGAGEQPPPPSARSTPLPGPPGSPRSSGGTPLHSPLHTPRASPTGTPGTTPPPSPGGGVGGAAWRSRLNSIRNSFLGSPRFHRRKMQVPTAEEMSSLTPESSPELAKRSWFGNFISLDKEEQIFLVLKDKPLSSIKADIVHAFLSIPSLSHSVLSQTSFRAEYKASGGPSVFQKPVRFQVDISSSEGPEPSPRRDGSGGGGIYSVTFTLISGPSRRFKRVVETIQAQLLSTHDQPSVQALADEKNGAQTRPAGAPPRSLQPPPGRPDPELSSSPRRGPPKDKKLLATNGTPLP

[15] = target: T5, Serine/threonine-protein kinase BRSK1 (Homo sapiens); conditions: at 1 µM
[16] = target: T6, Serine/threonine-protein kinase BRSK2 (Homo sapiens) (UniProt Q8IWQ3); conditions: at 0.1 µM
T6 sequence (whole entry): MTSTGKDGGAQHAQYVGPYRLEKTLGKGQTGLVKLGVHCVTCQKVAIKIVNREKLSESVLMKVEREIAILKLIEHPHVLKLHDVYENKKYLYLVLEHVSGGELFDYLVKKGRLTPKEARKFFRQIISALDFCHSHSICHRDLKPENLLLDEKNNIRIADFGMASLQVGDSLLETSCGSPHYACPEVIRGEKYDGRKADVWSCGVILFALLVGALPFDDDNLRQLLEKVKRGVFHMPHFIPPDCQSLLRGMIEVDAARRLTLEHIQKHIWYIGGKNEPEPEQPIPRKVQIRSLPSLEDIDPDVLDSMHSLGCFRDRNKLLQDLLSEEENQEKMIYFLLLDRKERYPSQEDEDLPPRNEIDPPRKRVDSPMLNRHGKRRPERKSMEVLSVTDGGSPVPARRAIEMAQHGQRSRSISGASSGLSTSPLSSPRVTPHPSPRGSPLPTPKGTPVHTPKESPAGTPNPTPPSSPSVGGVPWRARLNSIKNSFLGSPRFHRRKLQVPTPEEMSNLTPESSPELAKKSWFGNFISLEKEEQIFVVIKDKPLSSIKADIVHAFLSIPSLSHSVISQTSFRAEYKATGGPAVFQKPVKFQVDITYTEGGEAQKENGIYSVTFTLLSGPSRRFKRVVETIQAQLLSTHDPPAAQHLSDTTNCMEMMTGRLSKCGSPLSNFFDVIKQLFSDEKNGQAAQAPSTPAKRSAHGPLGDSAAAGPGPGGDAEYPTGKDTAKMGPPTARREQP

[17] = target: T6, Serine/threonine-protein kinase BRSK2 (Homo sapiens); conditions: at 1 µM
[18] = target: Calcium/calmodulin-dependent protein kinase type 1D (Homo sapiens) (UniProt Q8IU85); conditions: at 0.1 µM
[19] = target: Calcium/calmodulin-dependent protein kinase type 1D (Homo sapiens) (UniProt Q8IU85); conditions: at 1 µM
[20] = target: Calcium/calmodulin-dependent protein kinase type II subunit alpha (Homo sapiens) (UniProt Q9UQM7); conditions: at 0.1 µM;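 note: reported values are averages (mean inhibition of CAMK2A)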
Calcium/calmodulin-dependent protein kinase type II subunit alpha (Homo sapiens), sequence (Q9UQM7 whole entry): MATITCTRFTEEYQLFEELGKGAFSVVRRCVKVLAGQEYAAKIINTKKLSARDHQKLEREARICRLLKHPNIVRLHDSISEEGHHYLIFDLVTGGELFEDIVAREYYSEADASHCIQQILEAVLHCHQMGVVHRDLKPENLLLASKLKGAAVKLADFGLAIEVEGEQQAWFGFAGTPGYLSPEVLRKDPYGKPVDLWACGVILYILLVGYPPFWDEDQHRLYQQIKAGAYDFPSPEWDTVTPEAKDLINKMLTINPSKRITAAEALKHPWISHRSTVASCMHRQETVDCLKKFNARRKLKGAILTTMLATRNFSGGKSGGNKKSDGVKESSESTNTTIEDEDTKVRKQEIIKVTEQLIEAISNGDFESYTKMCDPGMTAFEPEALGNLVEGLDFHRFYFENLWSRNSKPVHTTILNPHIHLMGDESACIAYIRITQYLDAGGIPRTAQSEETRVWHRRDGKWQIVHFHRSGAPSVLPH

Calcium/calmodulin-dependent protein kinase type 1D (Homo sapiens), sequence (Q8IU85 whole entry, looked up): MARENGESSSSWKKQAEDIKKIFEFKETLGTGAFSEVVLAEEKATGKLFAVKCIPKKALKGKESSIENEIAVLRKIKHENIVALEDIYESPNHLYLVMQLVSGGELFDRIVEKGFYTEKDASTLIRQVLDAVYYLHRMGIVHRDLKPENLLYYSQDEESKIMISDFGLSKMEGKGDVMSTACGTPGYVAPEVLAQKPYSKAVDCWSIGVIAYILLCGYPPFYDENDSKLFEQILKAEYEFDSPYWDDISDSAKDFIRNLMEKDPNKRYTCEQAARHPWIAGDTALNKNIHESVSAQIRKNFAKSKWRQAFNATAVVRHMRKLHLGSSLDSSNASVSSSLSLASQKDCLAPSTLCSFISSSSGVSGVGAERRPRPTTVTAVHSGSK
5'-AMP-activated protein kinase catalytic subunit alpha-2 (Homo sapiens), sequence (P54646 whole entry, looked up): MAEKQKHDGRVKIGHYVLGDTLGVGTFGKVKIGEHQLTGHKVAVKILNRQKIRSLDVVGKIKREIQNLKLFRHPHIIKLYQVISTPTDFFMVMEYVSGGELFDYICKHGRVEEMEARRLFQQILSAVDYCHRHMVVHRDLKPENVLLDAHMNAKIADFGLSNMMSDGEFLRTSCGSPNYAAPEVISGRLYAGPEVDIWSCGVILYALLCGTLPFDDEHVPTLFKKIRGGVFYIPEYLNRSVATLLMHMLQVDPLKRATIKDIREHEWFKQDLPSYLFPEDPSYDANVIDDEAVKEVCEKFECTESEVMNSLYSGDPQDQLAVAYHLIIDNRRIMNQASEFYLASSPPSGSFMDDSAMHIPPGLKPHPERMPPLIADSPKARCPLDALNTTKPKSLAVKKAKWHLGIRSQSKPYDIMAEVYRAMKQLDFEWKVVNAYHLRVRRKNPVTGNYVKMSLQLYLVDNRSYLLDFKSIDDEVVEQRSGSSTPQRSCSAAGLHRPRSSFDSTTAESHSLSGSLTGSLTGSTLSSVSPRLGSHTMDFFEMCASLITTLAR
Ribosomal protein S6 kinase alpha-6 (Homo sapiens), sequence (Q9UK32 whole entry): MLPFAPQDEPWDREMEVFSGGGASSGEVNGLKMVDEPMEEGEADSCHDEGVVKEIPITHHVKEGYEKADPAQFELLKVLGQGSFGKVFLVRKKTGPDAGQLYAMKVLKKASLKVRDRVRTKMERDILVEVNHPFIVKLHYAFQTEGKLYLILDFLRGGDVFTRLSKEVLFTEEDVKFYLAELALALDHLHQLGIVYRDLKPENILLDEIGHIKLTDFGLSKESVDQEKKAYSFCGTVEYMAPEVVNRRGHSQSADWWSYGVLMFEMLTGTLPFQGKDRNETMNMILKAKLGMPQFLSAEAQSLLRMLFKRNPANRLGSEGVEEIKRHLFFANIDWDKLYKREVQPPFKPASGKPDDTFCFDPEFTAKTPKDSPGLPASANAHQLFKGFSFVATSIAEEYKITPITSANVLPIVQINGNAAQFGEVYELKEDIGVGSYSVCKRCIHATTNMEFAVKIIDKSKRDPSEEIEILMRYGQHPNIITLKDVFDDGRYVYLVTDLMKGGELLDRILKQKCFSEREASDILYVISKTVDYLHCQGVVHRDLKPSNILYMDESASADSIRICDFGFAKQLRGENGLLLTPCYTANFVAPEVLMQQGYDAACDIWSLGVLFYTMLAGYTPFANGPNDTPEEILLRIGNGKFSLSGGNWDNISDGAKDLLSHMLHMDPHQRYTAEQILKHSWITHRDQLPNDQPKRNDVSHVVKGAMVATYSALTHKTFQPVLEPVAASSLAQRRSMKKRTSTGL
5'-AMP-activated protein kinase catalytic subunit alpha-1 (Homo sapiens), sequence (Q13131 whole entry, looked up): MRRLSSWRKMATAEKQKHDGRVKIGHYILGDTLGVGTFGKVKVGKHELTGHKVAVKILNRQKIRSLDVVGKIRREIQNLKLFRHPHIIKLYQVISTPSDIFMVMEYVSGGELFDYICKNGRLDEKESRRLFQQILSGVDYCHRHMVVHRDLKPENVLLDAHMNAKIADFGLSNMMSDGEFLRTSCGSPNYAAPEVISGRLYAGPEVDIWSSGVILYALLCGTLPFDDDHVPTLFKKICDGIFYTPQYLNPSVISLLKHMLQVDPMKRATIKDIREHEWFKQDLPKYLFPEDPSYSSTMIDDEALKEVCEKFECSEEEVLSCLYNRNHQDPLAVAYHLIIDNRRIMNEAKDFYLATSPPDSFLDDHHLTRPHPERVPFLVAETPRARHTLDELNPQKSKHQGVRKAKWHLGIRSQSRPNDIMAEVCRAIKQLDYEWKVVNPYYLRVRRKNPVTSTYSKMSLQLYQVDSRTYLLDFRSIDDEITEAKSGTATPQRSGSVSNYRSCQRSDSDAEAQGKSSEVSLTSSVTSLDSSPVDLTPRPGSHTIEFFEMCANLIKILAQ

Row | Structure (SMILES) | inhibition [1] | inhibition [2] | inhibition [3] | inhibition [4] | inhibition [5] | inhibition [6] | inhibition [7] | inhibition [8] | inhibition [9] | inhibition [10] | inhibition [11] | inhibition [12] | inhibition [13] | inhibition [14] | inhibition [15] | inhibition [16] | inhibition [17] | inhibition [18] | inhibition [19] | inhibition [20]
1 | NC(=O)Cc1ccccc1Oc1nccc(-c2c(-c3ccc(F)cc3)ncn2C2CCNCC2)n1 | 2.01% | -0.43% | 0.48% | 1.13% | 0.76% | 0.96% | 0.86% | 2.61% | 1.44% | 1.24% | 2.59% | 0.84% | 2.97% | 4.71% | 6.12% | 4.74% | 5.25% | 0.63% | 1.65% | 2.81%
2 | O=C1Nc2ccc(I)cc2C1=Cc1cc(Br)c(O)c(Br)c1 | 3.84% | 0.41% | 2.04% | 1.05% | 0.89% | 3.3% | 1.73% | 1.53% | 3.41% | 6.97% | 3.18% | -1.04% | 3.51% | 3.87% | 0.15% | 0.3% | 2.23% | 1.27% | 2.96% | 4.96%
3 | COc1cc(C)c(N(C)C(=O)CN(C)C)cc1Nc1nc(Nc2cccc(F)c2C(N)=O)c2cc[nH]c2n1 | 4.74% | 1.3% | 0.1% | -3% | 3.7% | 0.02% | 0.78% | 1.44% | 0.94% | -0.28% | 3.07% | 0.7% | 4.1% | 0.88% | -0.02% | 0.05% | 0.83% | 1.27% | 2.67% | 3.48%
4 | FC(F)(F)c1cccc(Nc2nccc(-c3cnn4nc(-c5ccccc5)ccc34)n2)c1 | 0.82% | 2.37% | 2.67% | 1.96% | 1.95% | 2.7% | 1.72% | 1.9% | 1.87% | -0.41% | 2.89% | -0.22% | 4.2% | -0.11% | 4.72% | 1.87% | 2.68% | 0.17% | 0.28% | 0.97%
5 | COc1cc(Nc2ncc(-c3ccccc3)o2)cc(OC)c1OC | 6.6% | 1.24% | 5.44% | 3.15% | 1.18% | 0.24% | 0.29% | 0.26% | 9.16% | 5% | 5.35% | 24.4% | 61% | -0.43% | 5.91% | 0.44% | 10.5% | -1.93% | -0.01% | -3.81%
6 | C[C@@H](Oc1cc(-n2cnc3ccc(OCC4CCN(C)CC4)cc32)sc1C(N)=O)c1ccccc1Cl | 42.4% | 2.62% | 4.04% | 4.94% | 3.37% | 2.38% | 3.66% | 6.05% | 24.5% | 8.96% | 13.7% | 30.2% | 71.9% | 28.5% | 60% | 38.5% | 72.8% | 1.56% | 5.96% | 6.36%
